Results filed as inconclusive are left out. The source made the active and inactive calls. Rule for the calls, unless noted: active = hit-call score of the fitted dose curve at least 0.9, where 1 is the maximum; inactive = score below 0.9.
Assays:
[1] = UKN5_HCS_SBAD2_cell_viability: Viability Assessment in the University of Konstanz (UKN) Leist Lab Neurite Outgrowth Assay in human iPSC-derived immature Dorsal Root Ganglia Neurons (UKN5) (AID 2284056)
Summary of the method: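 iPSC-derived immature peripheral neurons (SBAD2) seeded on Matrigel with CHIR99021, SU5402 and DAPT, dosed 1 h later for 24 h. Viability from Hoechst H-33342 and calcein-AM live staining, high-content imaging; bidirectional fit versus DMSO.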

[2] = UKN5_HCS_SBAD2_neurite_outgrowth: University of Konstanz (UKN) Leist Lab Neurite Outgrowth Assay in human iPSC-derived immature Dorsal Root Ganglia Neurons (UKN5) (AID 2284070); settings: actives raise or lower the signal
Summary of the method: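 SBAD2 iPSC-derived immature peripheral neurons on Matrigel, 100.000 cells/cm2, medium with CHIR99021 (1.5 uM), SU5402 (5 uM), DAPT (5 uM); compound added 1 h post-seeding for 24 h. Calcein-AM neurite area by high-content imaging; Hoechst H-33342 viability; bidirectional fit vs DMSO.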

[3] = UKN2_HCS_IMR90_neural_migration: University of Konstanz (UKN) Leist Lab Neural Crest Cell Migration Assay in human induced IMR90 Pluripotent Stem Cells (UKN2) (AID 2284204); settings: actives raise or lower the signal
Summary of the method: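 iPSC-derived IMR90 neural crest cells on PLO/laminin/fibronectin were seeded around silicone stoppers; after stopper removal, migration in N2-S medium with EGF and FGF ran 24 h before 24 h chemical exposure. Calcein-AM/Hoechst high-content imaging; bidirectional fit versus DMSO.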

[4] = UKN4_HCS_LUHMES_neurite_outgrowth: University of Konstanz (UKN) Leist Lab Neurite Outgrowth Assay in human LUHMES cells (UKN4) (AID 2284206); settings: actives raise or lower the signal
Summary of the method: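 Human LUHMES neuronal precursors, differentiated 2 days then replated without cAMP and GDNF, exposed to compounds for 24 h. Neurite area imaged by high-content microscopy after calcein-AM live staining; Hoechst H-33342 for viability; bidirectional fit versus DMSO.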

[5] = IUF_NPC1b_proliferation_BrdU_72hr: Leibniz Research Institute for Environmental Medicine (IUF) 72-hour Neural Progenitor Cell Bromodeoxyuridine (BrdU) Proliferation Assay (NPC1b) (AID 2284207)
Summary of the method: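 hNPC spheres (primary, GW 16-19 fetal cortex), single sphere/well, EGF+FGF medium; 72 h compound, no renewal; BrdU pulse last 16 h; luminescent ELISA; activity vs DMSO baseline; growth-factor withdrawal as positive control.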

[6] = IUF_NPC1_viability_72hr: Viability Assessment at 72 hours in the Leibniz Research Institute for Environmental Medicine (IUF) Neural Progenitor Cell Proliferation Assay (NPC1) (AID 2284209)
Summary of the method: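 Single spheres (0.25-0.35 mm) of human fetal cortex-derived neural progenitor cells were grown in proliferation medium with EGF and FGF at 37C and 5% CO2. They were exposed for 72 h without renewal, and viability was read by alamar blue resorufin fluorescence.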

[7] = UKN4_HCS_LUHMES_cell_viability: Viability Assessment in the University of Konstanz (UKN) Leist Lab Neurite Outgrowth Assay in human LUHMES cells (UKN4) (AID 2284232)
Summary of the method: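 LUHMES precursors differentiated 2 days, replated at 30000 cells/well without cAMP/GDNF, then compound-treated 24 h. Viability from Hoechst H-33342 and calcein-AM live staining (30 min) by high-content fluorescence imaging; bidirectional fit versus DMSO.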

[8] = UKN2_HCS_IMR90_cell_viability: Viability Assessment in the University of Konstanz (UKN) Leist Lab Neural Crest Cell Migration Assay in human induced IMR90 Pluripotent Stem Cells (UKN2) (AID 2284233);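 note: viability of neural crest cells differentiated from IMR90 iPSC measured by calcein-AM fluorescence imaging; cells exposed to compound for 24 h after a 24 h migration phase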
Summary of the method: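 iPSC-derived (IMR90) neural crest cells seeded around silicone stoppers on PLO/laminin/fibronectin; after 24 h migration in N2-S with EGF/FGF, chemical added for 24 h. Calcein-AM/Hoechst stained 30 min, high-content imaged; bidirectional fit versus DMSO.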

[9] = IUF_NPC2c_oligodendrocyte_migration_120hr: Leibniz Research Institute for Environmental Medicine (IUF) 120-hour Neural Progenitor Cell Migration Assay for Oligodendrocyte Migration (NPC2c) (AID 2284297);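 note: O4-positive oligodendrocyte migration distance divided by radial glia migration distance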
Summary of the method: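 Human fetal neural progenitor spheres (0.3 mm) are plated on poly-D-lysine/laminin in N2 differentiation medium and exposed for 120 h, with half-medium renewal at day 3. Oligodendrocyte (O4+) migration distance comes from ICC imaging, normalised to radial glia migration.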

[10] = IUF_NPC2a_radial_glia_migration_120hr: Leibniz Research Institute for Environmental Medicine (IUF) 120-hour Neural Progenitor Cell Migration Assay for Radial Glia Migration (NPC2a) (AID 2284298)
Summary of the method: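 Human fetal-cortex neural progenitor spheres (0.3 mm) plated on poly-D-lysine/laminin in N2 differentiation medium, exposed 120 h at 37C with half-medium renewal at day 3. Radial glia migration distance (um) measured from Hoechst-stained nuclei images; DMSO baseline.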

[11] = IUF_NPC2a_radial_glia_migration_72hr: Leibniz Research Institute for Environmental Medicine (IUF) 72-hour Neural Progenitor Cell Migration Assay for Radial Glia Migration (NPC2a) (AID 2284299)
Summary of the method: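 Human fetal neural progenitor spheres (0.3 mm) plated on poly-D-lysine/laminin in N2 differentiation medium and exposed from day 0 at 7 concentrations; radial glia migration distance from sphere edge measured at 72 h on brightfield images, mean of four directions, vs DMSO.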

[12] = IUF_NPC2b_neuronal_migration_120hr: Leibniz Research Institute for Environmental Medicine (IUF) 120-hour Neural Progenitor Cell Migration Assay for Neuron Migration (NPC2b) (AID 2284300)
Summary of the method: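 0.3 mm hNPC spheres on poly-D-lysine/laminin in N2 differentiation medium exposed 120 h, half-medium refresh day 3; 7 concentrations, DMSO max 0.1%. Neuron (TUBB3) distance from sphere core by ICC imaging, normalised to radial glia migration.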

[13] = IUF_NPC3_neuronal_differentiation_120hr: Leibniz Research Institute for Environmental Medicine (IUF) 120-hour Neuronal Differentiation Assay (NPC3) (AID 2284301)
Summary of the method: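 Primary human fetal neural progenitor spheres (GW 16-19, 0.3 mm) plated on poly-D-lysine/laminin in N2 medium, exposed from day 0 for 120 h with half-medium refresh at day 3. TUBB3+ cells as percent of Hoechst nuclei in migration area; DMSO baseline.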

[14] = IUF_NPC4_neurite_area_120hr: Leibniz Research Institute for Environmental Medicine (IUF) 120-hour Neuronal Morphology Assay for Neurite Area (NPC4) (AID 2284305; active = hit-call score of the fitted dose curve at least 0.9, where 1 is the maximum)
Summary of the method: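 Human fetal cortex-derived neural progenitor spheres (0.3 mm, GW 16-19) plated on poly-D-lysine/laminin in N2 differentiation medium and exposed from day 0 for 120 h across 7 concentrations plus solvent control. Neurite area is mean pixel area per TUBB3-positive neuron via skeletonization, analysed relative to DMSO.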

[15] = IUF_NPC2-5_cell_number_120hr: Cell Number Assessment at 120 hours in the Leibniz Research Institute for Environmental Medicine (IUF) Neural Progenitor Cell Migration and Differentiation Assay (NPC2-5) (AID 2284308);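 note: count of Hoechst-stained nuclei in migration zone around plated human neural progenitor spheres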
Summary of the method: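 Human fetal neural progenitor spheres (0.3 mm) plated on poly-D-lysine/laminin in N2 differentiation medium, exposed five days across 7 concentrations with half-medium refresh at day 3. Hoechst-positive nuclei counted in migration area at 120 h, relative to DMSO.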

[16] = IUF_NPC2-5_viability_120hr: Viability Assessment at 120 hours in the Leibniz Research Institute for Environmental Medicine (IUF) Neural Progenitor Cell Migration and Differentiation Assay (NPC2-5) (AID 2284312)
Summary of the method: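 Human fetal (GW 16-19) neural progenitor spheres of 0.3 mm were plated on poly-D-lysine/laminin in N2 differentiation medium and exposed from day 0 for 120 h, with half-medium refresh at day 3. Viability was read as alamar blue resazurin-to-resorufin fluorescence against DMSO.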

Measured: AC50

CC(=O)OC/N=[N+](\C)[O-]
active: [2] 613 µM | [4] 721 µM | [5] 371 µM | [6] 1150 µM
inactive: all other assays above

From PubChem BioAssay (EPA / NIEHS)
